These results are taken from PubChem BioAssay AID463173 (ICCB-Longwood Screening Facility, Harvard Medical School, 2010).

Out of some 52,000 compounds screened, about 4,300 (8.3%) were called active. The sample holds actives, similar compounds and a random draw of the others, so the mix is not that of the screen. Values without a mark were called inactive. Rule as the data show it: active = survival mostly below about 52% (no sharp cut-off); inactive = mostly above about 56%.

This test relates to DeltatarO mutant. Nature of the test: S. aureus survival, RN4220 and DeltatarO strains – OD600, teichoic acid synthesis inhibitors, primary screen (AID 463173). Particulars: S. aureus RN4220 wild type/DeltatarO growth, OD600, 18 h, hits give low values, screened at 18.75 µg/mL (by protocol).
In the case of `COc1cc(NC(=O)Cn2cnc3c2c(=O)n(C)c(=O)n3C)c(OC)cc1Cl`, the survival is 65%. In the case of `COc1ccc(-c2ccc(NS(=O)(=O)c3cccc(C)c3)cc2)nn1`, the survival is 75%. The result for `COc1ccc(NC(=O)c2cc3c(-c4ccccc4F)nn(C)c3s2)c(OC)c1` reads 44% (active); that for `Cc1ccc(Nc2c(-c3c[nH]c4ccccc34)nc3cc(C)ccn23)cc1`, 80% (active).

As to `CCN1CCC(N(Cc2cccc(OC)c2)C(=O)Nc2ccc(C)cc2Cl)CC1`, the survival was 66%. As to `CCN1CCN(c2cc(C)c3cc(NC(=O)c4cc(Br)ccc4Cl)ccc3n2)CC1`, the survival was 32% (active). Regarding `CCOC(=O)c1ccc(Nc2c(-c3cccc(O)c3)nc3nc[nH]n23)cc1`, the survival is 46% (active).

Regarding `COc1cc(Cl)c(C)cc1NC(=O)Cn1ncc2c1-c1cc(C)ccc1OC2`, the survival is 58%.

For the compound `CC1CCN(C(=O)CSc2n[nH]c(-c3ccc(F)cc3)n2)CC1`, the survival was 92%. The value for `N#CC1=C(N)OC2=C(C(=O)CCC2)C1c1ccccc1C(F)(F)F` (stereo not given) was 78%; that for `CCCCc1cc(O)c(CCCC)c(O)c1` was 12% (active); that for `O=C(NCc1ccccc1Cl)c1ccc2oc(=O)n(Cc3ccccc3)c2c1` was 72%.

In the case of `CCOC(=O)N1CCC(NC(=O)c2ccc3c(c2)N(Cc2ccccc2)C(=O)c2ccccc2S3(=O)=O)CC1`, the survival is 52%. Regarding `COc1ccc(-n2cnc3cc(C(=O)NC4CCCCCC4)ccc32)cc1`, the survival is 117%. The value for `O=S(=O)(c1ccc2nsnc2c1)N1CCCCC1` was 66%.

Consider `O=C(CCSCCc1ccccn1)Nc1cc(F)ccc1F`, for which the survival was 79%. The value for `COc1ccc(-c2noc(COc3cc(C)c(Br)c(C)c3)n2)cc1OC` was 60%; that for `CCS(=O)(=O)N1CCC(C(=O)NCCC(C)C)CC1` was 87%.

Regarding `Cc1oc(-c2ccccc2F)nc1CS(=O)(=O)CC(=O)N1CCN(c2ccccc2)CC1`, the survival was 77%. The result for `Cc1cccc(NC(=O)c2oc3ccccc3c2NC(=O)c2cc(=O)c3cc(Cl)ccc3o2)c1` reads 43% (active). The value for `Cc1ccc(CNC(=O)Cc2c(C(=O)O)c(C)cn2C)cc1` was 89%. As for `CCOC(=O)C1CCC(CN(Cc2c(Cl)cccc2Cl)S(=O)(=O)c2ccc(Cl)cc2)CC1` (stereo not given), the survival is 81%.

Turning to `Cc1ccc(CNC(=O)CSc2ccc(-c3sc(-c4ccccc4)nc3C)nn2)cc1`, the survival was 93%. `Cc1c(C(=O)N2CCC(C)CC2)c(S(=O)(=O)Nc2ccc(OC(F)(F)F)cc2)c(C)n1C`: the survival is 91%. Regarding `CN(CC(=O)Nc1ccc(F)cc1F)S(=O)(=O)c1ccc(C(=O)N2CCOCC2)s1`, the survival is 88%.

With `CCOc1cccc(C2c3[nH]c4ccccc4c3CCN2C(=O)CSc2ccccc2)c1` (stereo not given), the survival is 71%. Consider `Cc1c(Cl)cccc1Nc1nc2ccc(C(=O)c3ccccc3)cc2n2cnnc12`, for which the survival is 77%. The result for `COc1ccc(NC(=O)Cn2nc(SC)c(S(=O)(=O)c3ccc(C)cc3)c2N)cc1OC` reads 25% (active). With `Cc1ccc(S(=O)(=O)c2cn(Cc3ccccc3)c3cc(N4CCCC4)c(F)cc3c2=O)cc1`, the survival was 71%. The value for `O=C(O)c1cccc(Nc2ncnc3ccc(Br)cc23)c1` was 119%.

As for `CCS(=O)(=O)c1nc(S(=O)(=O)c2ccc(C)cc2)c(NC)s1`, the survival was 102%.

For `Cc1ccc(-c2nnc(Nc3ccc(O)cc3)c3ccccc23)cc1S(=O)(=O)N1CCCCC1`, the survival is 104%. The value for `CCOc1ccc(OC(=O)c2c(-c3ccccc3Cl)noc2C)cc1` was 72%; that for `CCOc1ccc(N2CC(c3nc4ccccc4n3CCCOc3ccc(OC)cc3)CC2=O)cc1` (stereo not given) was 44% (active). The value for `COc1cccc2c1Oc1nc(-c3ccccc3)nc(SCC(=O)N3CCCCC3)c1C2` was 100%. The result for `O=C(CSCc1ccccc1Cl)N1CCN(c2ccc(Cl)cc2)CC1` reads 92%; that for `Cc1cccc(-n2ncc(C(=O)NCc3ccco3)c2C2CCN(C(=O)OC(C)(C)C)CC2)c1`, 81%; that for `Cc1ccc(Nc2nc3ccccc3c3nnc(C)n23)c(C)c1`, 70%.

As to `Cc1cc(OCCCn2c(CCNC(=O)C3CCCCC3)nc3ccccc32)ccc1Cl`, the survival is 4% (active). With `CCOc1ccccc1N(CC)C(=O)c1noc2c1COc1ccc(C)cc1-2`, the survival is 67%. The value for `COc1ccc(CCNC(=O)CCn2c(=O)c3cccn3c3ccc(F)cc32)cc1OC` was 45% (active); that for `O=C(CCC(=O)N1CC2CCCN2c2ccccc21)NCc1cccc(Cl)c1` (stereo not given) was 37% (active); that for `Cc1ccc(CNC(=O)Cn2c3ncccc3c(=O)n2-c2ccccc2)cc1` was 81%. With `O=C(C1CCN(S(=O)(=O)c2ccc3c(c2)OCCO3)CC1)N1CCN(c2nc3ccccc3s2)CC1`, the survival was 109%. The value for `CCOc1ccc(NC(=O)c2c(NC(=O)c3cccs3)sc3c2CCC(C(C)(C)C)C3)cc1` (stereo not given) was 67%; that for `Cc1ccc(NC(=O)Cn2cc3c(n2)CCCC3)cc1Cl` was 87%; that for `COc1ccc(OC)c(S(=O)(=O)Nc2cccc(-c3ccc(N4CCCCC4)nn3)c2)c1` was 83%. In the case of `CCOc1ccc(CNC(=O)c2cnc3sc(N4CCCCCC4)nn3c2=O)cc1OC`, the survival is 83%.

For the compound `C=C(C)CSc1nc2sc3c(c2c(=O)n1-c1ccccc1)CC(C(C)C)OC3` (stereo not given), the survival is 76%. Turning to `Cn1c(=O)[nH]c(=O)c2c1nc(N1CCOCC1)n2Cc1ccccc1`, the survival is 167%. Consider `COc1ccccc1CNC(=O)c1cn(C)c2ccc(S(=O)(=O)N3CCC(C)CC3)cc2c1=O`, for which the survival was 92%. With `O=C1N(CN2CCCCC2)c2ccccc2C12OCCCCO2`, the survival is 94%. The value for `O=C(NCCCN1CCCCC1)c1sc2ncccc2c1-n1cccc1` was 92%; that for `CCc1ccccc1NC(=O)Cn1c(=O)n(C(C)C)c(=O)c2oc3ccccc3c21` was 66%; that for `CC(=O)c1cccc(Nc2ccc3cc(S(=O)(=O)N4CCCC4)ccc3n2)c1` was 101%. `COc1ccc(NC(=O)CC2SC(=Nc3ccccc3)N(CCO)C2=O)cc1` (stereo not given): the survival is 95%. The result for `CCOc1ccc2oc(=O)cc(CN3CCN(C(=O)c4ccc(OC)c(OC)c4)CC3)c2c1` reads 50%. Regarding `COc1ccccc1NC(=O)c1oc2ccccc2c1NC(=O)Cc1ccccc1`, the survival was 78%. On to `COc1cccc(OCc2nc3ccccc3n2Cc2ccccc2)c1`, for which the survival is 62%.

With `CSc1ncc(Cl)c(C(=O)Nc2nc3ccc(F)cc3s2)n1`, the survival is 98%.
